From the supplement of paper PMC10849652
Targets with a hit are over-represented here; the source holds about 8,800 in all. About 0.5% of all pairs of compound and target were hits.

What was measured:
Experiment in all cases: log2 fold change, soluble protein after heating vs DMSO (PISA); higher = thermal stabilisation; K562 lysate, 10 uM; active = over 0.2 and 3.5 SD of the protein, either way, in both replicates (recomputed)
[1] = compound: Cc1cn(-c2cc(NC(=O)c3ccc(C)c(Nc4nccc(-c5cccnc5)n4)c3)cc(C(F)(F)F)c2)cn1 [nilotinib]
Procedure, shortened: (§1)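 Soluble protein was defined as the supernatant remaining after 21,000xg for 90 min, following pooling of heated aliquots and adjustment to 0.5% NP-40 at 4°C. Before that, crude K562 extract at 1 mg/mL protein in PBS pH 7.4 with 1 mM MgCl2 was treated with 10 μM compound for 30 min and heated for 3 min across 48°C-58°C. Quantification used TMTpro 16plex LC-MS/MS with channel sums equalised, and values are log-two fold changes in thermal stability relative to solvent controls from duplicates.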

[2] = compound: Cc1nc(Nc2n[nH]c3c2CN(C(=O)N[C@H](CN(C)C)c2ccccc2)C3(C)C)c2sccc2n1
Procedure, shortened: as §1

[3] = compound: Cc1nc(Nc2ncc(C(=O)Nc3c(C)cccc3Cl)s2)cc(N2CCN(CCO)CC2)n1 [dasatinib]
Procedure, shortened: as §1

[4] = compound: Cc1ncc(-c2ccnc(Nc3ccc(S(C)(=O)=O)cc3)n2)n1C(C)C
Procedure, shortened: as §1

[5] = compound: Cn1cc(-c2ccc3c(c2)CCN3C(=O)Cc2cccc(C(F)(F)F)c2)c2c(N)ncnc21
Procedure, shortened: as §1

[6] = compound: Cn1cc(CNCC2CCN(c3ncc(C(=O)NO)cn3)CC2)c2ccccc21 [quisinostat]
Procedure, shortened: as §1

[7] = compound: Cn1cncc1[C@@](N)(c1ccc(Cl)cc1)c1ccc2c(c1)c(-c1cccc(Cl)c1)cc(=O)n2C [tipifarnib]
Procedure, shortened: as §1

[8] = compound: NC(=O)Nc1cc(-c2cccc(F)c2)sc1C(=O)N[C@H]1CCCNC1
Procedure, shortened: as §1

[9] = compound: NC(=O)c1cnc(N[C@@H]2CCCC[C@@H]2N)nc1Nc1cccc(-n2nccn2)c1
Procedure, shortened: as §1

[10] = compound: NC1(c2ccc(-c3nc4ccn5c(=O)[nH]nc5c4cc3-c3ccccc3)cc2)CCC1
Procedure, shortened: as §1

Measured: log2 fold change

APOBEC3C (UniProt Q9NRW3)
inactive: [1] 0.082 | [2] -0.014 | [3] -0.005 | [4] 0 | [5] 0.042 | [6] -0.144 | [7] -0.024 | [8] -0.067 | [9] -0.001 | [10] 0.028

ADD1 isoform 3 (UniProt P35611)
Sequence of UniProt P35611 (P35611 whole entry, looked up): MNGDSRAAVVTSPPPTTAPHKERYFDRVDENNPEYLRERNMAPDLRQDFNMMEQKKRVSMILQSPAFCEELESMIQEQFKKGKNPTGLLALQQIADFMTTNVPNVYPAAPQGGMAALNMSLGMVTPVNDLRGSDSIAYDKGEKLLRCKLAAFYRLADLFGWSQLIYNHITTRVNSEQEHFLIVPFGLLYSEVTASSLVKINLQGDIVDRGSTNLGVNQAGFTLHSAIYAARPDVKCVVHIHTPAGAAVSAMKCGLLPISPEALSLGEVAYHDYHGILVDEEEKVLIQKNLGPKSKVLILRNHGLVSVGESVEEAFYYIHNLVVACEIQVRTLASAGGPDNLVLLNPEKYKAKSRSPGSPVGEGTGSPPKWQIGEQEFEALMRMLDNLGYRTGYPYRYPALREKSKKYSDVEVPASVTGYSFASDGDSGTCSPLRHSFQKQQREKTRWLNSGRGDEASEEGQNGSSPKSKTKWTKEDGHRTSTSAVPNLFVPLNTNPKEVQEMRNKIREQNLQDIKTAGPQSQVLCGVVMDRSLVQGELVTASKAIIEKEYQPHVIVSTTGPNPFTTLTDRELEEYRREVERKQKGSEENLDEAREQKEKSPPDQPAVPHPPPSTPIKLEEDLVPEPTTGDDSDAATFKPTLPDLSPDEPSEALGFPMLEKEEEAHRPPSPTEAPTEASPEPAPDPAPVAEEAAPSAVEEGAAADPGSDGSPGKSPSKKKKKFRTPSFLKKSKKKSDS
inactive: [1] 0.027 | [2] -0.005 | [3] 0.007 | [4] -0.017 | [5] -0.012 | [6] -0.016 | [7] 0.019 | [8] 0.007 | [9] -0.015 | [10] 0.011

AMD1 (UniProt P17707)
inactive: [1] -0.05 | [2] -0.04 | [3] -0.031 | [4] -0.001 | [5] 0.055 | [6] -0.145 | [7] -0.005 | [8] 0.151 | [9] 0.229 | [10] -0.022

ABL2 (UniProt P42684)
inactive: [1] -0.084 | [2] 0.157 | [3] 0.067 | [4] 0.091 | [5] 0.064 | [6] -0.16 | [7] -0.116 | [8] 0.103 | [9] -0.028 | [10] -0.027

ALDH2 (UniProt P05091)
inactive: [1] 0.028 | [2] -0.017 | [3] 0.014 | [4] -0.013 | [5] 0.001 | [6] 0.121 | [7] 0.039 | [8] 0.001 | [9] 0.016 | [10] -0.003

AMMECR1 (UniProt Q9Y4X0)
inactive: [1] -0.005 | [2] -0.025 | [3] -0.037 | [4] 0.017 | [5] 0.035 | [6] -0.054 | [7] 0.022 | [8] 0.021 | [9] 0.007 | [10] -0.024

AGO4 (UniProt Q9HCK5)
inactive: [1] -0.152 | [2] 0.07 | [3] 0 | [4] 0.004 | [5] -0.022 | [6] -0.037 | [7] 0.005 | [8] 0.015 | [9] 0.014 | [10] -0.002

ABI1 isoform 9 (UniProt Q8IZP0)
inactive: [1] -0.006 | [2] -0.004 | [3] -0.001 | [4] -0.02 | [5] -0.016 | [6] 0.003 | [7] -0.01 | [8] -0.023 | [9] 0.003 | [10] 0.032

ANAPC7 (UniProt Q9UJX3)
Sequence of UniProt Q9UJX3 (Q9UJX3 whole entry, looked up): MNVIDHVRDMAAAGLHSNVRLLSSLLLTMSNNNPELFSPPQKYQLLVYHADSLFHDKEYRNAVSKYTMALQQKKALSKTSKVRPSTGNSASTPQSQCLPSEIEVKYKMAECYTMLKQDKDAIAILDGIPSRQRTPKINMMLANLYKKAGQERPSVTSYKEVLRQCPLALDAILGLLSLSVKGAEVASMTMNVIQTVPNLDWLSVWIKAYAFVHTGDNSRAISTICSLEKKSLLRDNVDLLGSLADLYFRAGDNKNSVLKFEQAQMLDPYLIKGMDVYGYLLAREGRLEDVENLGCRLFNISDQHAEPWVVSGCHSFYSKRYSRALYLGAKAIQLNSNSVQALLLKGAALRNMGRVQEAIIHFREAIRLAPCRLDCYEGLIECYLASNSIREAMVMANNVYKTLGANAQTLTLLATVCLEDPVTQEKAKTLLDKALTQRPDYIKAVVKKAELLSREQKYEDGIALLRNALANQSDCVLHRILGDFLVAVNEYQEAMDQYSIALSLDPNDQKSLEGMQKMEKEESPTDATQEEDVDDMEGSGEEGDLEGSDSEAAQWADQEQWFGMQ
inactive: [1] -0.004 | [2] -0.006 | [3] -0.004 | [4] 0.008 | [5] 0.02 | [6] -0.054 | [7] -0.019 | [8] 0.03 | [9] 0 | [10] -0.018

ARL15 (UniProt Q9NXU5)
inactive: [1] -0.008 | [2] 0.021 | [3] -0.063 | [4] -0.046 | [5] 0.036 | [6] 0.024 | [7] 0.031 | [8] -0.034 | [9] 0.021 | [10] 0.022

ANXA1 (UniProt P04083)
inactive: [1] -0.01 | [2] -0.009 | [3] -0.009 | [4] -0.006 | [5] -0.006 | [6] 0.034 | [7] 0.026 | [8] -0.015 | [9] 0.003 | [10] 0.009

AGTPBP1 (UniProt Q9UPW5)
inactive: [1] 0.077 | [2] -0.205 | [3] 0.038 | [4] 0.1 | [5] -0.032 | [6] -0.197 | [7] 0.207 | [8] 0.038 | [9] 0.045 | [10] 0.115

AKT1 (UniProt P31749)
inactive: [1] -0.05 | [2] 0.012 | [3] -0.014 | [4] -0.01 | [5] 0.001 | [6] -0.1 | [7] 0.025 | [8] 0 | [9] -0.007
active: [10] 0.669

ALDH5A1 isoform 2 (UniProt P51649)
Sequence of UniProt P51649 (P51649 whole entry, looked up): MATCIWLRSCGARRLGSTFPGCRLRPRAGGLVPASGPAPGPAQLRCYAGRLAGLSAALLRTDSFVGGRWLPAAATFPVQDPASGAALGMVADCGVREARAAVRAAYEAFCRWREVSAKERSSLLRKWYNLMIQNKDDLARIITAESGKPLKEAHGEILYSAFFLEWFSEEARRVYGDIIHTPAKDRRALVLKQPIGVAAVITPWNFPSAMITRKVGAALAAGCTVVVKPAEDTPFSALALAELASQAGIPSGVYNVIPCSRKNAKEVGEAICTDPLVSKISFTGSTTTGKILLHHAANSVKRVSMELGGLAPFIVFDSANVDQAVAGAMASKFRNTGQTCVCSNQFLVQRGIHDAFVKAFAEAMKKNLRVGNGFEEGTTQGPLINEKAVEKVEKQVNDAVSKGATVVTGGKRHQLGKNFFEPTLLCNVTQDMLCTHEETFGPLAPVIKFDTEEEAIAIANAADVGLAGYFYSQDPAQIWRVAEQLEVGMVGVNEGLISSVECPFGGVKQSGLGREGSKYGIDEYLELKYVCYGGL
inactive: [1] 0.003 | [2] -0.019 | [3] -0.005 | [4] -0.015 | [5] -0.003 | [6] 0.028 | [7] -0.063 | [8] 0.04 | [9] 0.004 | [10] -0.023

ALDH1B1 (UniProt P30837)
inactive: [1] 0.096 | [2] -0.015 | [3] -0.022 | [4] 0.013 | [5] 0.034 | [6] 0.118 | [7] 0.05 | [8] 0.046 | [9] 0.011 | [10] 0.003

ANKRD27 (UniProt Q96NW4)
Sequence of UniProt Q96NW4 (Q96NW4 whole entry, looked up): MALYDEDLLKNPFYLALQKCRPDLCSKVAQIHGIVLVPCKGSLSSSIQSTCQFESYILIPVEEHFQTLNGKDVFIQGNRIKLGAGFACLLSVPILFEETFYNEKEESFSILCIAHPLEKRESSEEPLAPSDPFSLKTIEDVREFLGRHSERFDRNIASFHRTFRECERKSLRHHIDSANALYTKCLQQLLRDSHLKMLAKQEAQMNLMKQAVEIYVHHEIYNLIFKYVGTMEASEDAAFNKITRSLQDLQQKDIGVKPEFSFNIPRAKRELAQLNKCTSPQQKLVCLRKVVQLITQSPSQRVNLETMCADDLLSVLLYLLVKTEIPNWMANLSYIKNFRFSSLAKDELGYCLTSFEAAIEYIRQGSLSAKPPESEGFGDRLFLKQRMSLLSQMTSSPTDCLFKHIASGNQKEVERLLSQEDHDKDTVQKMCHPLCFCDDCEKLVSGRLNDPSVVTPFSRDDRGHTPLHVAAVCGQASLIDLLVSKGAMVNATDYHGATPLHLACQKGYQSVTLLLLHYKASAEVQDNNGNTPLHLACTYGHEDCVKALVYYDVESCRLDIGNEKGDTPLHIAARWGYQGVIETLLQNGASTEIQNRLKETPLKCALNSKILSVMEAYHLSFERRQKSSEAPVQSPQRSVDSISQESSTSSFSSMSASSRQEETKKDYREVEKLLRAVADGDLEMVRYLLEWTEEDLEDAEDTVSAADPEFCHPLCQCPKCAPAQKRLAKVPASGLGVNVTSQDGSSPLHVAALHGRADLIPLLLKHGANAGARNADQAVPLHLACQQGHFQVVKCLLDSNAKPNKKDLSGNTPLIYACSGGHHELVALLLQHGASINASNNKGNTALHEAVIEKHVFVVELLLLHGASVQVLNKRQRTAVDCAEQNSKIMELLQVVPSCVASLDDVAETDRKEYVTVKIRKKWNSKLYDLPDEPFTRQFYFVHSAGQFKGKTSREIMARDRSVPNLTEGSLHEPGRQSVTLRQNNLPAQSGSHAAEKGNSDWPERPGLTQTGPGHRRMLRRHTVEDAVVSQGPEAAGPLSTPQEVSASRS
inactive: [1] 0.016 | [2] 0.049 | [3] -0.01 | [4] 0.061 | [5] -0.023 | [6] -0.177 | [7] -0.067 | [8] 0.05 | [9] 0.025 | [10] -0.033

AFF1 isoform 2 (UniProt P51825)
inactive: [1] -0.069 | [2] 0.022 | [3] 0.059 | [4] 0.069 | [5] -0.043 | [6] -0.01 | [7] 0.028 | [8] -0.005 | [9] 0.194 | [10] 0.008

ACSL1 (UniProt P33121)
Sequence of UniProt P33121 (P33121 whole entry, looked up): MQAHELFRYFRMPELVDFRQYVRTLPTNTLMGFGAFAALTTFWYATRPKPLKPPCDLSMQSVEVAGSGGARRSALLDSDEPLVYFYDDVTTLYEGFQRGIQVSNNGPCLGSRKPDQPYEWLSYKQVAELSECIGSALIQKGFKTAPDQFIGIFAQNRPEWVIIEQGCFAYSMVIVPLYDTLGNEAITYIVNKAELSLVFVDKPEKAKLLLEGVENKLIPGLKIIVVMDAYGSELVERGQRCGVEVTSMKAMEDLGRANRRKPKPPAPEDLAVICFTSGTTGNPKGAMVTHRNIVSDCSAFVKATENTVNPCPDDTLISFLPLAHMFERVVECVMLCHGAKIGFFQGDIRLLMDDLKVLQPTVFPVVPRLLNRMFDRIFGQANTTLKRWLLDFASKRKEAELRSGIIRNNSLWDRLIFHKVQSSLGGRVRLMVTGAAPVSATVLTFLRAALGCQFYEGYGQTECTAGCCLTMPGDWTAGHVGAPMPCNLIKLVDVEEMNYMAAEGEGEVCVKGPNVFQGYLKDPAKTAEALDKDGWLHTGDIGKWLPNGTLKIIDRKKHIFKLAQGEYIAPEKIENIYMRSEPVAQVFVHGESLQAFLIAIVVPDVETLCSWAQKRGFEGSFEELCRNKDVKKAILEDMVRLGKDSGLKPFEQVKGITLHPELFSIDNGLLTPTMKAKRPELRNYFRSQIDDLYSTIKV
inactive: [1] -0.004 | [2] -0.002 | [3] -0.132 | [4] 0.013 | [5] 0.05 | [6] 0.007 | [7] -0.013 | [8] 0.034 | [9] -0.025 | [10] -0.04

APAF1 (UniProt O14727)
inactive: [1] -0.013 | [2] 0.116 | [3] -0.036 | [4] 0.025 | [5] 0.073 | [6] -0.091 | [7] -0.026 | [8] 0.052 | [9] 0 | [10] 0.026

AKAP8L (UniProt Q9ULX6)
inactive: [2] 0.022 | [3] -0.062 | [4] 0.016 | [5] 0.037 | [6] -0.024 | [7] -0.011 | [8] 0.055 | [9] 0.002 | [10] 0.028
active: [1] -0.267

ABCD3 (UniProt P28288)
Sequence of UniProt P28288 (P28288 whole entry, looked up): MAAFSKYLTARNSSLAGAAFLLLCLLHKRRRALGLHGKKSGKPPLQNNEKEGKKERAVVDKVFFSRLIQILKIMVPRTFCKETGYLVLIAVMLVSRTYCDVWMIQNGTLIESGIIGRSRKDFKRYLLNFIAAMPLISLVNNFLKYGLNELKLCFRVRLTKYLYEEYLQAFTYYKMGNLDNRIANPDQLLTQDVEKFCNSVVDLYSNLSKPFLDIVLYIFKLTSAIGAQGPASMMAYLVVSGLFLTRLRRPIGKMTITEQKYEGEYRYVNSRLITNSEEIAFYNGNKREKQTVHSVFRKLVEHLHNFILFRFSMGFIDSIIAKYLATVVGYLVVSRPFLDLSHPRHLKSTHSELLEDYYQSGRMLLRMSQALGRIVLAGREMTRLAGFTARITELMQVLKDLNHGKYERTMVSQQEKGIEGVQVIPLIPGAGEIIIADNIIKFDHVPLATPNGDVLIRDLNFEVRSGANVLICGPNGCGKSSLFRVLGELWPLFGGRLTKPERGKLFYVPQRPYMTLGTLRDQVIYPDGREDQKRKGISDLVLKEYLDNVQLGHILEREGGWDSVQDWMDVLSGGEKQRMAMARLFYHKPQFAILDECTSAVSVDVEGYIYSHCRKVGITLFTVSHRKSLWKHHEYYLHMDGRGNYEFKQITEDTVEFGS
inactive: [1] 0.019 | [2] 0.093 | [3] -0.063 | [4] -0.184 | [5] 0.031 | [6] 0.074 | [7] -0.025 | [8] 0.016 | [9] -0.054 | [10] 0.087

ARHGAP25 isoform 4 (UniProt P42331)
Sequence of UniProt P42331 (P42331 whole entry, looked up): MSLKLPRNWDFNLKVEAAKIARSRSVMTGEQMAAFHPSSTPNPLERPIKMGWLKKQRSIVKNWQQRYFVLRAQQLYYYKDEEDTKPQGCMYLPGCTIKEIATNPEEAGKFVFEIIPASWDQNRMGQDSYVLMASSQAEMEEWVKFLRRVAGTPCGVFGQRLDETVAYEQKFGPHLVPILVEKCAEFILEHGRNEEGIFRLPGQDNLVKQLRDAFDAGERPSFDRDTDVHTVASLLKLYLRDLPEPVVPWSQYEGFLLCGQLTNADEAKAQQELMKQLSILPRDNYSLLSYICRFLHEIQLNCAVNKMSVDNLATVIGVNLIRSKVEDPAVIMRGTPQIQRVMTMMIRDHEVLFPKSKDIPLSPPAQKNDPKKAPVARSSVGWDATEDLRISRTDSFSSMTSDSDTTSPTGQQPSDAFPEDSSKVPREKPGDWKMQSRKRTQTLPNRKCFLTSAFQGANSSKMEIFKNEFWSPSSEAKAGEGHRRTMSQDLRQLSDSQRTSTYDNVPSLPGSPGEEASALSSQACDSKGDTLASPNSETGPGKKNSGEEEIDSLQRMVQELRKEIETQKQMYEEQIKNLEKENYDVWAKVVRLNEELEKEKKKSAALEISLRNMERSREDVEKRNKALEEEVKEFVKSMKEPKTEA
inactive: [1] -0.037 | [2] 0.039 | [3] -0.039 | [4] 0.022 | [5] 0.008 | [6] -0.115 | [7] -0.016 | [8] 0.017 | [9] 0.028 | [10] -0.009

ALDH18A1 (UniProt P54886)
inactive: [1] 0 | [2] -0.023 | [3] -0.027 | [4] -0.004 | [5] 0.007 | [6] -0.06 | [7] -0.001 | [8] 0.025 | [9] 0.023 | [10] -0.019

ALDH6A1 (UniProt Q02252)
inactive: [1] -0.053 | [2] 0.161 | [3] -0.144 | [4] -0.022 | [5] 0.06 | [6] -0.027 | [7] -0.026 | [8] 0.018 | [9] -0.038 | [10] -0.013

AIP (UniProt O00170)
inactive: [1] 0.024 | [2] -0.001 | [3] 0.018 | [4] 0.028 | [5] 0.008 | [6] 0.007 | [7] 0.027 | [8] -0.011 | [9] -0.016 | [10] 0.024

ANKRD10 (UniProt Q9NXR5)
inactive: [1] -0.042 | [2] -0.021 | [3] -0.05 | [4] 0.021 | [5] 0.012 | [6] 0.001 | [7] -0.028 | [8] 0.036 | [9] 0.168 | [10] -0.029

AARS2 (UniProt Q5JTZ9)
inactive: [1] -0.046 | [2] 0.021 | [3] -0.018 | [4] -0.013 | [5] 0.062 | [6] -0.046 | [7] 0.023 | [8] 0.053 | [9] 0.016 | [10] -0.05

ANXA13 isoform 2 (UniProt P27216)
inactive: [1] -0.001 | [2] 0.005 | [3] 0.007 | [4] -0.079 | [5] 0.104 | [6] -0.022 | [7] 0.123 | [8] 0.023 | [9] 0.032 | [10] 0.078
